Source: PubChem (Broad Institute)
The list is not random: actives were taken first. Their share in the collection is about 3.1%.
miR-122 sensor: miR-122 Renilla sensor signal increase in Huh7, primary screen, miR-122 inhibitor project, cell-based, single point, plate reader; Huh7 miR-122 Renilla luciferase sensor, 48 h; neutral wells = 0, positive control = 100; activation (reporter increase), % at 12.5 µM; 340,000 compounds, 0.3% hits; AID 602342, 2012;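 active = mean replicate activation score at least 90 and every replicate individually at or above 90; inconclusive = only one of the two criteria met; inactive = neither criterion met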;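 note: higher luciferase means less miR-122 activity so hits act as miR-122 inhibitors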
Env fusion inh: inhibitors of HIV-1 Env-driven cell-cell fusion, primary screen, HeLa-JRFL effector, CEM21 target cells, luciferase | inhibition, % at 12.3 µM | 360,000 compounds, 1.1% hits;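 active = mean replicate inhibition score of at least 50 and every replicate individually at or above 50; inconclusive = only one of the two criteria met; inactive = mean below 50 and not all replicates reaching 50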;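 note: 0% = plate neutral controls and 100% = maraviroc near 300 nM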
EWS-Fli inh: EWS/Fli-driven NR0B1 reporter inhibitors, primary screen, A673 cells, NR0B1 luciferase, luminescence, MLPCN library. AID 651661, 2012. inhibition, % at 12.6 µM. viability-normalised. 350,000 compounds, 0.67% hits;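 active = mean inhibition of at least 50% after viability correction, with every replicate also passing that limit; inconclusive = mean reaches 50% but only one of two replicates passes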;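 note: firefly luciferase signal divided by Alamar Blue viability fluorescence both relative to DMSO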
PAX8 inh HTS: inhibitors of PAX8-driven TPO luciferase reporter, primary screen, RMG-I cells, single concentration; 360,000 compounds, 1.2% hits; inhibition, % at 12.6 µM; SteadyGlo, 24 h;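 active = mean replicate inhibition at least 60% with every replicate also reaching 60%; inconclusive = only one of the two criteria is met; inactive = mean below 60% and not all replicates reaching 60%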;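 note: luciferase light reporting Pax8 driven TPO promoter activity; plate controls were median of neutral control wells for no effect and mitoxantrone controls for full effect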
GSIS activator: GLuc luminescence reporter in INS-1E cells, primary screen for activators of glucose-dependent secretion of insulin | INS-1E GLuc reporter insulin secretion, 2-3 h | activation, % at 16.6 µM | 370,000 compounds, 0.61% hits | AID 743287, 2014;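 active = lowest replicate activation of at least 40%, so every replicate reaches that level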;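 note: 0% = median of neutral control wells and 100% = median of IBMX positive control wells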
Statin myotox sup: suppressors of statin myotoxicity in C2C12 myotubes, primary screen, cell-based, single point, plate reader; C2C12 myotubes + simvastatin, ATP luminescence, 48 h; scaled: DMSO 0, geranylgeraniol control 100; rescue of ATP level, % at 7.49 µM; 330,000 compounds, 0.78% hits; AID 602340, 2012;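 active = mean ATP rescue above about 67%, or every replicate alone reaching that limit, limit read from the data, passing the limit was not always enough; inconclusive = no clear call, values can overlap the other calls; inactive = mean under the limit and some replicate under it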;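 note: myotubes were challenged with 10 µM simvastatin during compound exposure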
* = called active by the depositor; i = inactive; u = inconclusive; x = no result shown; + = active, no number; ! = not confirmed by another sample; [ ] = dose if it differs, or a comment.

SMILES | miR-122 sensor | Env fusion inh | EWS-Fli inh | PAX8 inh HTS | GSIS activator | Statin myotox sup
O=C(c1cc(Cl)ccc1[N+](=O)[O-])n1cnc2ccccc21 | 5 | 2 | 58* | 7 | -5 | x
O=C1C=CC2(C=C1)O[C@H](Cc1ccccc1)[C@@H](Cc1ccccc1)O2 | -21 | 13 | 49 | 121* | 35 | x
Cc1ccc(-n2nc3ccc(NC(=O)c4ccco4)cc3n2)cc1 | -1 | x | x | x | 65* | x
O=C(NCc1ccco1)C(c1ccncc1)N(C(=O)Cc1cccs1)c1ccccc1 (configuration not stated) | -4 | 6 | 11 | 16 | -7 | -3
C[C@@H]1CCCCO[C@H](CN(C)C(=O)c2ccccc2)[C@H](C)CN([C@@H](C)CO)C(=O)c2cc(NC(=O)Nc3ccc(C(F)(F)F)cc3)ccc2O1 | -12[16.7 µM] | 30[16.7 µM] | 10 | 87* | 20 | x
O=C(Cc1ccccc1)N1C[C@H]2[C@@H](c3ccccc31)[C@@H](CO)N2C(=O)C1CCCCC1 | 200*[16.7 µM] | x | 2 | 4 | -9 | -13
CCCC(=O)Nc1ccc2c(c1)C(=O)N(C)[C@@H]1CC[C@@H](CC(=O)NCc3ccccc3F)O[C@@H]1CO2 | 0[16.7 µM] | -5[16.7 µM] | -1 | 2 | 2 | 7
COc1ccc(CN(C)C[C@H]2Oc3ccc(NS(=O)(=O)c4cn(C)cn4)cc3C(=O)N([C@@H](C)CO)C[C@@H]2C)cc1 | 0[16.7 µM] | x | -6 | 0 | 1 | -8
COc1ccc(-c2nc(CCl)cs2)cc1 | x | -24 | 0 | -74 | x | x
O=C1Cc2ccccc2Sc2ccc(O)cc21 | x | x | 19 | 40 | -16 | x
Cc1nnc(SCC(=O)N2c3ccccc3C(C)(c3ccccc3)CC2(C)C)s1 (configuration not stated) | x | 62* | x | x | -22 | x
C[C@@H]1CCCCO[C@@H](CN(C)Cc2ccc(C(=O)O)cc2)[C@H](C)CN([C@H](C)CO)C(=O)c2cc(NC(=O)CCC(F)(F)F)ccc2O1 | -2[16.7 µM] | 2[16.7 µM] | 3 | x | 10 | x
O=C(c1ccc(F)cc1)N1CC[C@@H]2[C@H]1c1cc(C3=CCCCC3)ccc1N[C@@H]2CO | -4[16.7 µM] | x | 10 | 1 | 22 | 20
COC(=O)c1ccc(COc2ccccc2/C=N/NS(=O)(=O)c2ccccc2)cc1 | x | x | 19 | x | 10 | 8
CN(Cc1ccccc1)C(=S)NC(=O)c1ccc(-c2ccccc2)cc1 | 22 | 33 | x | -9 | 40* | x
Cc1ccc(NC(=O)c2cc3c(s2)CCCC3)cc1S(=O)(=O)Nc1ccccc1Cl | 89 | 48 | x | 20 | -28 | x
Cc1cccc(C)c1NC(=O)C1c2ccccc2OCC(=O)N1Cc1ccc2c(c1)OCO2 (configuration not stated) | x | -14 | 3 | 0 | 22 | x
O=C(CC(NC(=O)c1ccccc1)c1ccccc1)Nc1cccc2ccccc12 (configuration not stated) | 5 | -25 | x | 0 | 95* | x
CC(C)CC#Cc1ccc2c(c1)O[C@H](CN(C)Cc1ccc3c(c1)OCO3)[C@@H](C)CN([C@H](C)CO)S2(=O)=O | x | 26[16.7 µM] | 23 | x | -12 | x
Cc1ccc(CC(=O)NCc2ccc3c(c2)OCO3)cc1 | 3 | -54 | x | -36 | x | -1
COc1ccc(NC(=O)Nc2ccc3c(c2)CC(=O)N([C@@H](C)CO)C[C@@H](C)[C@H](CN(C)Cc2ccc(Oc4ccccc4)cc2)O3)cc1 | 5[16.7 µM] | 19[16.7 µM] | 10 | 70* | -5 | 8
COc1ccc(NC(=O)Nc2ccc3c(c2)[C@@H]2C[C@@H](CC(=O)N4CCCCC4)O[C@@H](CO)[C@@H]2O3)cc1 | -2[16.7 µM] | x | 5 | -1 | -6 | 5
Fc1cccc(CN2C[C@@H]3N[C@H](C2)[C@@H]3c2ccc(-c3cccc(F)c3)cc2)c1 | x | x | -1 | 94* | + | x
COC(=O)c1cc2ccccc2c([N+](=O)[O-])c1O | 4 | -2 | -7 | 11 | 55* | 3
OC(c1cc(-c2cccc(Cl)c2)nc2ccccc12)C1CCCCN1 (configuration not stated) | -11 | -22 | -3 | 6 | 29 | -26
SMILES | miR-122 sensor | Env fusion inh | EWS-Fli inh | PAX8 inh HTS | GSIS activator | Statin myotox sup
COCCNC(=O)/C(C#N)=C/C=C/c1ccccc1[N+](=O)[O-] | x | -30 | 23 | 80* | 5 | x
CCOc1cccc2cc(-c3nnc(NCc4ccco4)s3)c(=O)oc12 | -3 | -130 | x | -40 | x | x
NNC(=O)c1cccc(O)c1 | 1 | u | x | -4 | 43* | x
O=C1C(Oc2ccccc2)C(c2cccs2)N1Cc1ccc2c(c1)OCO2 (configuration not stated) | 71 | x | x | x | -6 | 4
CC(C)NC(=O)Nc1ccc2c(c1)C(=O)N([C@H](C)CO)C[C@@H](C)[C@@H](CN(C)C(=O)Nc1ccc(F)cc1)O2 | -1[16.7 µM] | 4[16.7 µM] | -17 | -10 | 9 | -9
Fc1cccc(-c2ccc(C3[C@@H]4CN(Cc5ccccc5F)C[C@H]3N4)cc2)c1 (some centres not stated) | x | x | 11 | -9 | 804*! | x
NC(N)=N/N=C/c1ccc(OCc2ccccc2Cl)cc1 | -20 | x | 58* | x | 51* | -14
CNC[C@@H]1OCCCC[C@@H](C)Oc2ccc(NS(=O)(=O)c3cn(C)cn3)cc2C(=O)N([C@H](C)CO)C[C@@H]1C | 10[16.7 µM] | 5[16.7 µM] | 7 | -4 | 4 | -14
C[C@H]1CN([C@@H](C)CO)C(=O)c2cccc(NC(=O)CCCCCC(=O)Nc3ccccc3N)c2O[C@H]1CN(C)C(=O)NC1CCCCC1 | x | x | -6 | x | 30 | x
COc1cc(/C=N/NC(N)=S)ccc1OCc1ccc(C)cc1 | x | -26 | -28 | 75* | 22 | x
COc1ccc(S(=O)(=O)N(C)C[C@H]2Oc3c(NS(=O)(=O)c4ccc(C)cc4)cccc3C(=O)N([C@H](C)CO)C[C@@H]2C)cc1 | x | x | x | x | 1 | x
